# Screens deposited in PubChem BioAssay by National Center for Advancing Translational Sciences (NCATS).
# A selection: hits, their analogues and other compounds. The true share with any hit is near 6.1%.
# VP16 counter – inhibits Gal4-VP16 luciferase reporter, ROR gamma counter-screen; AID 2546; Drosophila S2 Gal4-VP16 UAS-luciferase, luminescence, 20 h; 310,000 compounds, 3.5% hits; Potency, µM (series often up to 53.6 µM), inactives show at the highest dose activity, negative = inhibition, actives largely listed as inhibitors;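 also: Gal4-VP16 expression switched on by copper sulfate through the metallothionein promoter; % is scaled to controls: 0 for no effect and ±100 for the full control effect; nearly all actives have a fitted effect of over 50% in size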
# ATXN2 expr inh – inhibitors of ATXN2 expression. HEK-293 ATXN2-luciferase reporter, luminescence, 24 h. 360,000 compounds, 0.72% hits. AID 1745845. Potency, µM (doses to about 57 µM), without a hit: top-dose activity change, negative = inhibition, most hits filed as inhibitors; also: % is scaled to controls: 0 for no effect and ±100 for the full control effect; nearly all actives have a fitted effect of over 55% in size
#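 ATXN2-luciferase reporter cells (luciferase flanked by upstream and downstream ATXN2 gene portions) were treated 24 h at 37 °C with compounds at up to 57 uM. SteadyGlo luminescence gave expression; GF-AFC fluorescence gave viability.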
# TGFb inhibitor – blocks TGF-b signaling; HepG2 CAGA-GFP TGF-b/SMAD3 reporter, GFP fluorescence, 18 h; TGF-beta stimulated, 500 pg/mL final; Potency, µM (titrated, usually from 46.1 µM), without a hit: at the top dose activity, negative = inhibition, most hits filed as inhibitors; 410,000 compounds, 1.2% hits; also: % is scaled to controls: 0 for no effect and ±100 for the full control effect; nearly all actives have a fitted effect of over 65% in size
#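 Smad-responsive CAGA-GFP expression was quantified in HEPG2 cells exposed to compounds and 500 pg/mL final TGF-beta for 18 h at 37 degrees C; unstimulated wells defined full inhibition.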
# S2 tox – viability counter-screen for ATXN expression inhibitors | S2 cells (HEK-293 line with an ATXN2-luciferase reporter) viability, CellTiter-Fluor protease fluorescence, 24 h | Potency, µM (highest dose often 56.7 µM), actives largely listed as cytotoxic | 400,000 compounds, 0.49% hits | AID 651635; also: nearly all actives have a fitted effect of over 40% in size
# RORg inh – ROR gamma (mouse) transcription inhibition | Drosophila S2 Gal4-RORgamma UAS-luciferase reporter, 20 h | Potency, µM (titrated, usually from 53.6 µM), inactives show top-dose activity change, negative = inhibition, usual class: inhibitors | 310,000 compounds, 5.4% hits; also: % is scaled to controls: 0 for no effect and ±100 for the full control effect; nearly all actives have a fitted effect of over 60% in size
# Target sequence (P51450 whole entry, looked up, the tested form may be a part): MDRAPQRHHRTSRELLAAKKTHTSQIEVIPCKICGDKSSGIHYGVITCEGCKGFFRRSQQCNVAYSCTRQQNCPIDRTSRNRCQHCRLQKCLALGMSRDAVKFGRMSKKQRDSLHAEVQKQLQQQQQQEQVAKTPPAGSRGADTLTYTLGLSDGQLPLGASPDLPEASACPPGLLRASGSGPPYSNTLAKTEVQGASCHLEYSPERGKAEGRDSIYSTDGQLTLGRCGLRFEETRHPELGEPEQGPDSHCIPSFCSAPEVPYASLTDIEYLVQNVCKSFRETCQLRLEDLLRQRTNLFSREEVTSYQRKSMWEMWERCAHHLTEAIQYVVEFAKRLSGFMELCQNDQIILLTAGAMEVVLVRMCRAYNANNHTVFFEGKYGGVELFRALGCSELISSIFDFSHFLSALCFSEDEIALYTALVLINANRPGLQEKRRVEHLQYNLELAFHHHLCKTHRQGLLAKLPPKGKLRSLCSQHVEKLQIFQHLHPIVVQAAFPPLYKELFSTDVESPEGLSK
#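 Read-out: Photinus luciferase luminescence; inhibitors lower reporter signal. Insect Schneider cells with Gal4-ROR gamma fusion under metallothionein promoter, UAS reporter; 700 uM final copper sulfate induction, 20 hr, ambient temperature.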
# HepG2 tox – counter-screen for TGF-b inhibitors: cytotoxicity in HepG2 cells; HepG2 CAGA-GFP viability, ATP luminescence, 18 h; Potency, µM (highest dose often 46.1 µM), for inactives: at the highest dose activity change, negative = cytotoxicity, usual class: cytotoxic; 410,000 compounds, 0.76% hits
#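 HepG2 CAGA-GFP cells (1000/well, DMEM with 1% FBS) received compound, then TGF-beta at 500 pg/mL final, and were incubated 18 hours at 37 degrees C. Viability was read by CellTiter-Glo luminescence. Media-only wells were set as complete cell-killing and DMSO as no toxicity.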
# The depositor's hits bear a star; i = inactive; ? = inconclusive; / = no result shown; ! = not confirmed by another sample; [ ] = remark or other dose. Calls follow the shape of the dose curve; as a rule, active = well fitted curve in the direction sought with a large enough effect; inconclusive = small, poorly fitted or top-dose-only effect, or another doubt; inactive = no such curve, though single readings can be large; an effect the other way counts as inactive or inconclusive. Potency is read from the fitted curve at half-maximal effect.
SMILES,VP16 counter,ATXN2 expr inh,TGFb inhibitor,S2 tox,RORg inh,HepG2 tox
NC(=O)[C@@H]1CCCN1C(=O)CC1(c2cccc(F)c2)CC(=O)N(C2CCCC2)C1=O (stereo not given in full),/,/,/,i,/,/
S=C(NCC1CCCO1)Nc1cccc(Cl)c1 (stereo not given),20µM*,-8%,-24%,i,16µM*,15%
CCOC(=O)c1ccccc1NC(=O)CSc1cc(C)[nH]c(=O)n1,/,-1%,-2%,i,/,1%
Cc1ccccc1OCCn1c(-c2ccc(Cl)cc2)nc2ccccc2c1=O,/,1%,-1%,i,/,-16%
COc1ccc(-n2c(SCC(=O)N3CCOCC3)nc(O)cc2=O)cc1,0%,0%,?,?,11µM*,-17%
CCOc1ccccc1NC(=S)Nc1ccc(S(N)(=O)=O)cc1,-26%,4%,4%,?,11µM*,-5%
NC1=CC(=O)C(=O)c2ccccc21,/,?,?,i,/,-99%
Cn1cc([N+](=O)[O-])c(C(=O)Nc2cc(Oc3cccnc3)cc([N+](=O)[O-])c2)n1,-2%,-19%,13µM*,?,?,-83%
Cc1ccccc1-n1nc(C(=O)c2cccs2)cc(-c2nc3ccccc3[nH]2)c1=N,0.89µM*,-17%,1%,i,0.71µM*,-7%
CCN(CC)C(=O)c1cc([N+](=O)[O-])cc2c1-c1ccc([N+](=O)[O-])cc1C2=C(C#N)C#N,20µM*,-17%,?,i,?,-29%
C=C1C=C(C(F)(F)F)n2ncc(C(=O)NCc3ccc(F)cc3)c2N1,/,/,1%,/,/,0%
O=C1C=C(c2ccc3ccccc3c2)C[C@@H](c2ccc(Cl)cc2)C1,/,106%,?,i,/,-11%
Clc1ccccc1-c1ccc(/C=N/Nc2nncc(-c3ccccc3)n2)o1,10µM*,/,0%,i,1.4µM*,3%
N=C1SC(=Cc2ccc(-c3ccc4c(c3)C(=O)NC4=O)o2)C(=O)N1c1ccc(Br)cc1,/,-12%,/,/,/,/
CCC(=O)N1CCc2cc(S(=O)(=O)CCC(=O)Nc3ccc(OC)cc3)ccc21,-7%,/,10%,i,13%,20%
CCOC(=O)c1c(C)[nH]c(C)c1S(=O)(=O)N1CCC(C(=O)NCc2ccc(OC)cc2)CC1,/,-3%,3%,i,/,-23%
Nc1c(C(=O)OCC2CCCO2)c2nc3ccccc3nc2n1C1CCCC1 (stereo not given),-4%,-13%,?,i,1%,-26%
COc1ccccc1CNc1nc(-c2ccco2)nn1S(=O)(=O)c1ccc(C)cc1,/,-6%,-24%,i,/,-15%
Cc1cnc(C)c(-c2ccc(O)c(CN3CCN(C=O)CC3)c2)n1,/,/,/,i,/,/
FC(F)Sc1ccc(NC(=S)NCc2ccccc2)cc1,?,-14%[11.3 µM],?,i,11µM*,-14%
O=C(Nc1nc2c(s1)CN(Cc1ccccc1)CC2)C1CCC1,11%,48%,7%,/,-5%,11µM*
O=C(O)c1ccc(N=N/C(=N\Nc2ccc(C(=O)O)cc2)c2ccccc2)cc1,/,1%,1%,13µM*,/,3%
Cc1ccc(C(=O)Nc2ncc(C)s2)s1,?,?,1%,i,7.1µM*,-20%
Cc1ccc2oc(/N=C(\N)NC(=O)C(C)(C)C)nc2c1,0.45µM*,-82%,0%,i,0.05µM*,-26%
CN(C)c1c([N+](=O)[O-])cc(N2C(=O)C=CC2=O)cc1[N+](=O)[O-],/,35µM*,2%,/,/,3%
SMILES,VP16 counter,ATXN2 expr inh,TGFb inhibitor,S2 tox,RORg inh,HepG2 tox
Brc1ccc2nc(-c3c[nH]c4ccccc34)cn2c1,?,103%,?,i,0.2µM*,-22%
CCOC(=O)c1ccc(NC(=O)CCc2c(C)nc3cc(-c4ccc(OC)cc4OC)nn3c2C)cc1,/,5%,0%,i,/,2%
CCCc1cc(=O)oc2c(C)c3c(cc12)CN(CCc1ccc(Cl)cc1)CO3,/,-6%,0%,i,/,-17%
Cn1c(=N)n(CC(=O)C(C)(C)C)c2ccccc21,?,20%,?,i,11µM*,-6%
C=CCNC(=S)N/N=C/c1ccc(C(C)(C)C)cc1,0.56µM*,-25%,?,i,0.28µM*,-35%
O=[N+]([O-])c1ccc(N/N=C/c2sc(N3CCOCC3)nc2-c2ccccc2)c(S(=O)(=O)Nc2ccc(Cl)cc2)c1,3.2µM*,?,?,?,?,6%
CC[C@H](C=C[C@@H](C)[C@H]1CC[C@H]2[C@@H]3CC=C4C[C@@H](O)CC[C@]4(C)[C@@H]3CC[C@]12C)C(C)C,/,-2%[25.6 µM],/,/,/,/
O=C1C(Cc2ccccc2)S/C(=N/N=C/c2ccco2)N1c1ccccc1 (stereo not given),-22%,-5%,-20%,i,-11%,-16%
O=C(N/N=C/c1ccc([N+](=O)[O-])o1)c1ccccc1-n1cccc1,?,?,10µM*,?,-11%,-62%
O=C(Nc1cccc(Cl)c1)N1CCSc2ccccc21,/,/,0%,/,/,-16%
c1cc2c(cc1C1=NNC(=NC3CC3)SC1)OCCO2,2.2µM*,/,?,?,2.5µM*,-78%
CC(=O)NC(CC(=O)Nc1nc(-c2ccc(N(C)S(C)(=O)=O)cc2)cs1)c1ccccc1 (stereo not given),11µM*,-25%,-22%,i,4%,-1%
Cc1cccc(CN2C(=O)[C@H]3Cc4c([nH]c5ccccc45)C(C)(C)N3C2=O)c1,/,?,11µM*,?,/,-28%
O=C(NC(=S)Nc1cccc(Cl)c1N1CCCCC1)c1ccc2c(c1)OCCO2,4.5µM*,-15%,?,i,2.5µM*,1%
Cc1ccc(NS(=O)(=O)c2ccc(Cl)c(NC(=S)NC(=O)C3CCCCC3)c2)cc1Cl,?,?,?,?,?,11µM*
CS(=O)(=O)c1oc(-c2ccc(F)cc2)nc1S(=O)(=O)c1ccc(Cl)cc1,/,/,3.2µM*,/,/,5µM*
O=C(NC(=S)N1CCN(C(c2ccccc2)c2ccccc2)CC1)c1ccc(S(=O)(=O)N2CCOCC2)cc1,0.028µM*,-7%,-4%,i,0.32µM*,-10%
O=C(Nc1ccc(-c2nc3ccccc3o2)c(O)c1)c1ccccc1,/,22%,19%,?,/,5%
CCCn1c(SCN2C(=O)c3ccccc3C2=O)nc2cc(Cl)ccc2c1=O,?,-6%,-15%,i,10µM*,-59%
CCC(CO)Nc1ncnc2c1cnn2-c1ccc(C)cc1 (stereo not given),/,-12%,14%,i,/,-18%
CCCN(CCC)CCNC(=O)C1CCN(Cc2nc(-c3ccc(Cl)cc3)oc2C)CC1,-8%,?,7%,16µM*,2%,-28%
CC(=O)N1CCc2cc(Br)cc(S(=O)(=O)CCC(=O)N3CCN(c4ccccc4)CC3)c21,/,9%,-14%,i,/,-6%
COC1=CC(=O)C(OC)=C(OC)C1=O,/,?,?,25µM*,/,-112%
COc1cc(/C=N/n2cnnc2)ccc1OCCOc1ccccc1,-4%,7%,6%,i,9%,6%
